# The list is not random: actives were taken first. Their share in the collection is about 6.5%.
# MARV entry inh: Marburg virus entry inhibition; Marburg virus pseudotyped entry inhibition, cell reporter; Potency, µM (series often up to 37.8 µM), for the others: at the top dose activity change, negative = inhibition, most hits filed as inhibitors; 300,000 tested, 1.8% active; AID 540276; calls by dose curve; tested in HEK293 cells; note: potency is the fitted concentration of half-maximal effect
# FMDV inh: antivirals against foot and mouth disease virus. FMDV antiviral cell-based qHTS. Potency, µM (highest dose often 57.9 µM), without a hit: top-dose activity change, negative = inhibition, hits mostly inhibitors. 410,000 tested, 1.2% active. AID 1159524; calls by dose curve; tested in HEK293T cells; note: read-out not given here; potency is the fitted concentration of half-maximal effect; nearly all actives have a fitted effect of over 45% in size
# HCMV inh: blocks human cytomegalovirus replication; HFF cells, HCMV-luciferase reporter, 72 h; stronger effect = lower value; activity change, negative = inhibition, % at 57.5 µM; 410,000 tested, 4.5% active; in the data active = activity change below about -60%; inconclusive = no clear call, values can overlap the other calls; inactive = above about -39%
#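 HFF cells seeded 16 h at 37C, treated with compounds, infected with luciferase-reporter HCMV at MOI 1 PFU/cell; luciferase read at 72 h post infection, normalized to buffer-only and Salinomycin controls.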
# Vaccinia Venus: inhibitors of vaccinia virus (Venus reporter); AID 720580; 330,000 tested, 0.46% active; Vaccinia virus Venus reporter expression, fluorescence; Potency, µM (top dose mostly 36.5 µM), for inactives: top-dose activity change, negative = inhibition, most hits filed as inhibitors; calls by dose curve; tested in A549 cells; note: potency is the fitted concentration of half-maximal effect; nearly all actives have a fitted effect of over 30% in size
# LASV entry inh: blocks Lassa virus binding to or entry into cells | 300,000 tested, 1.2% active | Lassa virus pseudotype entry inhibition, cell reporter | Potency, µM (doses to about 37.9 µM), inactives show top-dose activity change, negative = inhibition, hits mostly inhibitors; calls by dose curve; tested in HEK293 cells; note: potency is the fitted concentration of half-maximal effect; nearly all actives have a fitted effect of over 50% in size
# Vaccinia mCherry: vaccinia inhibition (mCherry reporter). Potency, µM (doses to about 36.5 µM), for inactives: at the highest dose activity change, negative = inhibition, usual class: inhibitors. AID 720579. Vaccinia virus mCherry reporter infection, fluorescence. 310,000 tested, 0.63% active; calls by dose curve; tested in A549 cells; note: potency is the fitted concentration of half-maximal effect; nearly all actives have a fitted effect of over 35% in size
# An asterisk follows results filed as active; i = inactive; ? = inconclusive; / = no result given; [ ] = another dose, or the depositor's remark. % is set by controls: 0 for no effect and ±100 for the full control effect.
SMILES,MARV entry inh,FMDV inh,HCMV inh,Vaccinia Venus,LASV entry inh,Vaccinia mCherry
Cc1ccc(/C=C/C(=O)NC2=NCCS2)cc1,3.2µM*,-38%,37,-21%,1.6µM*,-1%
O=C(Nc1cccc2ccccc12)c1cnsn1,/,-1%,-64*,/,/,/
COc1ccc(OC)c(CCNC(=O)CS(=O)(=O)Cc2nc(-c3ccc(C)cc3)oc2C)c1,-9%,-25%,2,/,3%,/
COc1cc(N)c(NC(=O)/C=C/c2nc3cc(OC)c(OC)cc3[nH]2)cc1OC,/,/,/,-10%,/,-22%
COc1ccc(OCC(=O)Nc2c(C(=O)N(CCN(C)C)Cc3ccco3)oc3ccccc23)cc1,/,-10%,?,/,/,/
CCOc1ccc(/C=C/c2ccc3ccccc3n2)cc1OCC,/,/,/,-12%,/,38%
COc1ccc([C@H]2/C(=C(\O)c3ccccc3)C(=O)C(=O)N2c2ncccn2)cc1OC,1%,/,/,/,/,/
CN1c2ccccc2[C@]23CCN(S(=O)(=O)C(F)(F)F)C2=Cc2ccccc2[C@H]13,/,/,4,/,/,/
CCOC1=C2CN(S(=O)(=O)c3ccc(C)cc3)[C@H](c3ccccc3)C[C@H]2[C@H]2C(=O)N(c3ccccc3)C(=O)[C@H]2C1,/,-7%,12,-15%,/,25%
CN(CCC#N)C(=O)COC(=O)c1ccccc1C(=O)c1ccc(Cl)c([N+](=O)[O-])c1,?,?,-97*,-19%,?,-24%
O=C(CSc1ccccc1C(=O)NCc1ccccc1)NC12CC3CC(CC(C3)C1)C2,?,?,-32,?,10µM*,?
O=C(c1cc(COc2ccc3ncccc3c2)on1)N1CCCC(O)C1 (stereo not given),-18%[46.1 µM],-20%,-63*,-28%,-5%[46.1 µM],-10%
CCOC(=O)CCCCCN1C(=O)c2cccc3cccc(c23)C1=O,/,-3%,-100*,/,/,/
C=CC1=C2C=C(C3CC3)N(Cc3ccccc3)C=C2C(=O)C(C)(OC(=O)c2ccco2)C1=O (stereo not given),-1%[14.2 µM],/,/,/,/,/
COc1ccccc1CNCCCCCCNCCCCCCCCNCCCCCCNCc1ccccc1OC,?,-20%,/,2%,1%,-12%
O=C(Cn1c(=O)oc2ccccc21)N(Cc1ccccc1)C1CCS(=O)(=O)C1 (stereo not given),-9%,-15%,-101*,-9%,4%,-10%
Cn1c(=O)c2c(nc(N3CCOCC3)n2Cc2ccc(Br)cc2)n(C)c1=O,0%[46.1 µM],-4%,-1,24%,3%[46.1 µM],20%
CC1(NCc2ccc(Cl)cc2)COP(=O)(NCc2ccccc2)OC1 (stereo not given),-8%,-7%,-83*,-19%,6%,i
O=C1N(c2ccccc2)C[C@@H]2C[C@@H](c3cc4ccccc4o3)N3CCC[C@@]123,?,-29%,-99*,?,?,0.89µM*
CCC(Oc1nc2ccccc2nc1-c1ccccc1NC(C)=O)C(=O)c1ccccc1 (stereo not given),-8%,-15%,0,-10%,18µM*,-14%
COc1ccc(-c2c[n+](CC(=O)c3cccs3)c3n2CCC3)cc1,-17%,0%,1,-23%,-11%,-3%
COc1cc(CNC(C)C23CC4CC(CC(C4)C2)C3)ccc1OCC(=O)NC(C)(C)C (stereo not given),6.3µM*,-9%,?,-23%,?,?
Cc1cc(C)nc(NC(=O)c2c(F)c(F)c(F)c(C(=O)Nc3cc(C)cc(C)n3)c2F)c1,/,25µM*,-15,/,/,/
Cc1cc(/C=c2\sc3nc4ccccc4n3c2=O)c(C)n1-c1ccc(C(=O)O)cc1,8%[46.1 µM],-5%,-37,6%,15%,-5%
CC1CCC2(CC1)NC(=O)N(CC(=O)N1CCOCC1)C2=O (stereo not given),-18%[46.1 µM],22%,-1,-15%,9%[46.1 µM],i
SMILES,MARV entry inh,FMDV inh,HCMV inh,Vaccinia Venus,LASV entry inh,Vaccinia mCherry
Cc1cccc(NC(=S)NC2CC3CCCC(C2)N3Cc2cccs2)c1 (stereo not given),1.6µM*,/,-30,?,?,?
CCN(CC)S(=O)(=O)c1cccc(NC(=O)CCSc2ccc(Cl)cc2)c1,?,-24%,?,?,13µM*,?
COCCC(=O)N1CCCC(C(=O)c2ccc(C(F)(F)F)cc2)C1 (stereo not given),-6%[46.1 µM],10%,124,-3%,-2%[46.1 µM],-1%
COCCN(C(=O)CSc1cc(C)c2ccccc2n1)c1c(N)n(CC(C)C)c(=O)[nH]c1=O,?,-12%,-22,-6%,10%,-17%
Cc1ccccc1NS(=O)(=O)c1ccc(C(=O)NCC(C)(C)N2CCOCC2)cc1,-19%,-29%,-67*,-17%,-15%[46.1 µM],-3%
O=C(CSc1ncc(-c2ccccc2)[nH]1)Nc1cccc(Br)c1,9%[46.1 µM],25%,-66*,-13%,13%[46.1 µM],-17%
COc1ccc(OC)c(NC(=O)c2ccc3c(SCC(=O)O)c4c(nc3c2)CCCC4)c1,6%[46.1 µM],-29%,-11,-4%,3%[46.1 µM],-1%
Nc1ccc(N2CCCC2)c(S(=O)(=O)Nc2cccc(C(F)(F)F)c2)c1,-22%,22%,-69*,-6%,-2%,-1%
CNCCCC12CCC(c3ccccc31)c1ccccc12,4.6µM*,?,?,-25%,16µM*,?
CCc1noc(C)c1C(=O)N1CCSC1=Nc1cccc(Cl)c1C,?,?,-82*,-18%,?,-7%
COC(=O)Oc1ccc(/C=N/NC(=O)CSCc2ccc(Cl)cc2)cc1OC,-39%,?,-60*,-23%,?,-22%
CCC(=O)N(Cc1cccs1)[C@@H]1CCOC(C)(C)C1,-16%[46.1 µM],/,/,/,/,/
C[C@@H]1C=CCCO[C@]12C(=O)Nc1ccccc12,-44%[14.2 µM],/,/,/,/,/
O=C1NC(=Nc2ccccc2)S/C1=C\c1ccccc1,/,70%,-86*,/,/,/
CCOC(=O)c1c(CN2CCNCC2)nc2ccc(Cl)cc2c1-c1ccccc1,?,-17%,2,?,-29%,10µM*
Cc1cc2c(cc(C(=O)OCC(=O)NCc3cccs3)n2C(C)C)o1,?,/,/,-24%,9.2µM*,-22%
CN(CCCNC(=O)Cn1c(=O)c2cccn2c2ccccc21)Cc1ccccc1,/,0%,-88*,-2%[7.34 µM],/,-14%[7.34 µM]
CCOC(=O)c1ccc([N+](=O)[O-])c(CS(=O)(=O)c2ccc(Cl)cc2)c1,/,-16%,5,/,/,/
COc1ccc(-c2csc(NC(=O)c3ccccc3C(=O)O)n2)cc1,/,0%,-3,-14%,/,i
CCOC(=O)N/N=C/c1c(C)nn(-c2cccc(C(F)(F)F)c2)c1Cl,?,?,?,?,7.1µM*,?
COC(=O)C1=C(Nc2ccc(C)cc2)C=C(C)C(C(=O)OC)C1c1ccc(OC)cc1 (stereo not given),?,0%,-3,/,?,/
Cc1ccc(CN2C(=O)CCC2(C)c2nnnn2-c2ccc3c(c2)OCCO3)cc1 (stereo not given),/,-9%,10,6%,/,-8%
Fc1ccc(COc2ccc(Br)cc2CNCC2CCCO2)cc1 (stereo not given),4µM*,-22%,?,?,?,?
CN(C)S(=O)(=O)n1cc(/C=C(\NC(=O)c2ccccc2F)C(=O)N2CCCCC2)c2ccccc21,/,-9%,-97*,-20%,/,?

# Source: PubChem BioAssay (National Center for Advancing Translational Sciences (NCATS))
